Assay [1] has as its system TRPC4 beta (transient receptor potential cation channel C4), mouse. The assay can be described thus: activators of mouse TRPC4 channel, confirmation, cell-based, Fluo4 calcium, HEK293 TRPC4beta/mu-opioid, duplicates, 10 µM (AID 2426;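 active means fluorescence ratio normalized to control raised more than 50% in primary screen plus both repeat runs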). The note with it: Fluo4 calcium fluorescence, at 10 µM; stronger effect = higher value.
The test system of assay [2] is transient receptor potential cation channel C4 beta (TRPC4), mouse. The assay can be described thus: activators of mouse TRPC4 channel, confirmation, cell-based, second round, Fluo4, HEK293 TRPC4beta/mu-opioid, 1 µM (AID 2461;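 active means primary screen active and over 50% activation in each of two duplicate runs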). The note with it: Fluo4 calcium fluorescence, at 1 µM; stronger effect = higher value.
Assay [3] relates to TRPC4 (transient receptor potential cation channel C4 beta), mouse. Briefly: positive allosteric modulators of mouse TRPC4, confirmation, cell-based, second round, Fluo-4, HEK293 TRPC4beta/mu-opioid, 1 µM (AID 2554;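 active means primary screen hit whose fluorescence ratio, in both repeats, exceeds the weak agonist control mean by 3 SD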). The settings on record: DAMGO EC20, Fluo-4 calcium flux, at 1 µM; stronger effect = higher value.
For assay [4], the system named is TRPC4 beta (transient receptor potential cation channel C4), mouse. The assay can be described thus: positive allosteric modulators of mouse TRPC4, confirmation, cell-based, Fluo-4, HEK293 TRPC4beta/mu-opioid (AID 2555;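 active means primary screen hit whose calcium fluorescence ratio, in both repeats, exceeds the weak agonist control mean by 3 SD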). The note with it: DAMGO EC20, Fluo-4 calcium flux, at 10 µM; stronger effect = higher value. For orientation: A change in cytosolic calcium serves as a functional read-out for many receptors and channels.

Assay [5] concerns the target Short transient receptor potential channel 4 (Mus musculus) (UniProt Q9QUQ5). Briefly: inhibitors of mouse TRPC4 channel, confirmation, cell-based, Fluo4, HEK293 TRPC4beta/mu-opioid (AID 2636;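 active means calcium signal cut by more than 3 SD below the full-agonist control yet still positive, in both repeats and the earlier primary screen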). The settings on record: DAMGO, Fluo4 calcium flux, at 10 µM; stronger effect = higher value.
The target is the same in assay [6]. The assay can be described thus: inhibitors of mouse TRPC4 channel, confirmation, cell-based, second round, Fluo4, HEK293 TRPC4beta/mu-opioid, 1 µM (AID 2637;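 active means calcium signal ratio cut to more than 3 SD under the fully stimulated control mean yet still positive, in both repeats and the primary screen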). The note with it: Fluo4 calcium flux, DAMGO, at 1 µM; stronger effect = higher value.
The target is the same in assay [7]. Briefly: mouse TRPC4 channel activators, dose response, cell-based, HEK293 TRPC4/mu-opioid, Fluo-4 calcium (AID 434937;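 active means primary screen activator hit with a dose response curve and TRPC4 channel activation at any tested dose; inactive means no activation, no dose response, or not a primary hit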).
For assay [8] the target is unchanged. Briefly: TRPC4 positive allosteric modulators, dose response, cell-based, HEK293 TRPC4/mu-opioid, Fluo-4 calcium, EC20 DAMGO (AID 434941;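 active means earlier screen potentiator hit that boosts the TRPC4 ion channel at some dose, with a dose response; inactive means no potentiation, no dose response, or not a prior hit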;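 further: calcium entry triggered by an EC20 dose of DAMGO at the co-expressed mu-opioid receptor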).
Assay [9] shares this target. Briefly: mouse TRPC4 channel inhibitors, dose response, cell-based, HEK293 TRPC4/mu-opioid, Fluo-4 calcium (AID 434942;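 active means primary screen inhibitor hit that blocks the TRPC4 channel at some tested dose, yielding a dose curve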).
Assay [10] addresses Short transient receptor potential channel 6 (Mus musculus) (UniProt Q61143). Briefly: inhibition of mouse TRPC6 channel, confirmation, selectivity assay for TRPC4 inhibitor project, cell-based, HEK293, membrane potential dye, duplicate (AID 434948;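 active means active in primary screen and both duplicates, each dropping signal beyond three positive-control SD with fluorescence still positive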). The note with it: HEK293 TRPC6, membrane potential dye fluorescence, at 10 µM, stimulated with maximal-effect acetylcholine; stronger effect = higher value.

Assay [11] has the same target. Briefly: activation of mouse TRPC6 channel, confirmation, selectivity assay for TRPC4 activator project, cell-based, HEK293, membrane potential dye, duplicate (AID 434950).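 On activation: 0% = buffer only wells and 100% = acetylcholine maximal-effect wells.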 The note with it: HEK293 TRPC6, membrane potential fluorescence, at 10 µM; stronger effect = higher value.
The target is the same in assay [12]. Briefly: TRPC6 potentiation by TRPC4 potentiator hits, confirmation, selectivity assay for TRPC4 potentiator project, HEK293 cells, membrane potential dye, duplicate (AID 434952;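 active means compound raising the membrane signal above positive-control mean plus 3 SD in both repeats, and a primary screen hit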). The settings on record: HEK293 TRPC6, membrane potential dye fluorescence, at 10 µM, maximal acetylcholine added after compound; stronger effect = higher value.
For assay [13], the target named is Short transient receptor potential channel 4 (Mus musculus) (UniProt Q9QUQ5). Briefly: calcium flux activators in TRPC4/5HT1a cells, counter-screen for TRPC4 activator project, cell-based, second counter screen, HEK293 TRPC4/5HT1a, Fluo-4 (AID 434977;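 active means calcium signal rise above buffer-control mean plus 5 SD in both duplicates, and also a hit in the primary screen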). The note with it: Fluo-4 calcium flux, at 10 µM; stronger effect = higher value.
Chain of Short transient receptor potential channel 4 (Mus musculus) (Q9QUQ5 whole entry, looked up): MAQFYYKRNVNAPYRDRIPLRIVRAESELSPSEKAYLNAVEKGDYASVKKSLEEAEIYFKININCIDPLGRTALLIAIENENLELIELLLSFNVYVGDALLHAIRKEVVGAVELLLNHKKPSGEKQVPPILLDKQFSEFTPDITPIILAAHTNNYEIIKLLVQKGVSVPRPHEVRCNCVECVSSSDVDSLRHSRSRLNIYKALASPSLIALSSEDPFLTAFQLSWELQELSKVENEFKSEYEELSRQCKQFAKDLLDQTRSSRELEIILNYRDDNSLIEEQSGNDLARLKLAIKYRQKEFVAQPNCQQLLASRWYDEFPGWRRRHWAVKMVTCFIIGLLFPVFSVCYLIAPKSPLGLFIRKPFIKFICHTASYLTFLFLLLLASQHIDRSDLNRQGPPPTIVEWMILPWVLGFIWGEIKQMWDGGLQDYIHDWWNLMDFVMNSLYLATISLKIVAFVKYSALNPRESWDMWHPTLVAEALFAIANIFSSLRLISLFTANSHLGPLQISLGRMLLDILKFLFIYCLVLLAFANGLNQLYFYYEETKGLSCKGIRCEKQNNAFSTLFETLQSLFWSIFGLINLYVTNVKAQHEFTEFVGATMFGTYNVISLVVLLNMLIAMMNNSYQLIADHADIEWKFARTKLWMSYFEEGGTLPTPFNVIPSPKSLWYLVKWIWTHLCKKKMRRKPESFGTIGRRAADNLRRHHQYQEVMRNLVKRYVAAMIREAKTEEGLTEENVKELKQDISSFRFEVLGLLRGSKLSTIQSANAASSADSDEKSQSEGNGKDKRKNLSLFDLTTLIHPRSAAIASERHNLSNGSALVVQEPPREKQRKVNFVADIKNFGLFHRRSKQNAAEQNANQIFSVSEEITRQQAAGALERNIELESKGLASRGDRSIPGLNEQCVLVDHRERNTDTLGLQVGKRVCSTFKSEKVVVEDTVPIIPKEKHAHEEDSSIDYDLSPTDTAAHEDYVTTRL
A short description of assay [14]: calcium flux inhibitors in TRPC4/5HT1a cells, confirmation, counter-screen for TRPC4 inhibitor project, cell-based, second counter screen, HEK293 TRPC4/5HT1a, Fluo-4 (AID 434978;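 active means primary screen active whose calcium signal fell more than 3 SD beyond the full-serotonin control mean in both duplicate plates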;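 further: serotonin given first at submaximal then at maximal dose after compound preincubation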). The settings on record: Fluo-4 calcium flux, at 10 µM, serotonin added to trigger calcium flux; stronger effect = higher value.
Assay [15] deals with TRPC4 (mouse), co-expressed with 5HT1a in HEK293. The assay can be described thus: calcium flux potentiators in TRPC4/5HT1a cells, confirmation, counter-screen for TRPC4 potentiator project, cell-based, second counter screen, HEK293 TRPC4/5HT1a, Fluo-4 (AID 434979;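 active means signal rise over 3 SD above mean of control wells given weak agonist, in both repeats and first screen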). The settings on record: Fluo-4 calcium flux, at 10 µM, serotonin added at its EC20 dose; stronger effect = higher value.
Assay [16] is described as follows: calcium flux activation in mu-opioid HEK293 cells, confirmation, counter-screen for TRPC4 activator project, cell-based, HEK293 mu-opioid receptor line (AID 449723;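 active means hit in primary screen, with calcium signal over 5 SD above buffer well mean in both duplicates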;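 further: counter screen cells carry the mu-opioid receptor alone and lack TRPC4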). The settings on record: Fluo-4 calcium fluorescence, at 10 µM; stronger effect = higher value.
The nature of assay [17]: calcium flux enhancement in mu-opioid HEK293 cells, confirmation, counter-screen for TRPC4 allosteric potentiator project, cell-based, HEK293 mu-opioid receptor line (AID 449724;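 active means calcium signal rise more than 3 SD above the low-dose agonist control mean, in both duplicate plates and the primary screen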;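 further: HEK293 cells carrying mu-opioid receptor only with no TRPC4 channel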). The settings on record: Fluo-4 calcium flux, at 10 µM, compound added before EC20 DAMGO stimulus; stronger effect = higher value.

For part of these data: Measured potencies and affinities stand elsewhere. The source made the active and inactive calls.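 How the source made its calls, unless noted: active means membrane potential signal rise above negative control mean plus 3 SD in both duplicates, also active in the earlier TRPC4 screen; inactive means the rest.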

Chain of Short transient receptor potential channel 6 (Mus musculus) (Q61143 whole entry, looked up): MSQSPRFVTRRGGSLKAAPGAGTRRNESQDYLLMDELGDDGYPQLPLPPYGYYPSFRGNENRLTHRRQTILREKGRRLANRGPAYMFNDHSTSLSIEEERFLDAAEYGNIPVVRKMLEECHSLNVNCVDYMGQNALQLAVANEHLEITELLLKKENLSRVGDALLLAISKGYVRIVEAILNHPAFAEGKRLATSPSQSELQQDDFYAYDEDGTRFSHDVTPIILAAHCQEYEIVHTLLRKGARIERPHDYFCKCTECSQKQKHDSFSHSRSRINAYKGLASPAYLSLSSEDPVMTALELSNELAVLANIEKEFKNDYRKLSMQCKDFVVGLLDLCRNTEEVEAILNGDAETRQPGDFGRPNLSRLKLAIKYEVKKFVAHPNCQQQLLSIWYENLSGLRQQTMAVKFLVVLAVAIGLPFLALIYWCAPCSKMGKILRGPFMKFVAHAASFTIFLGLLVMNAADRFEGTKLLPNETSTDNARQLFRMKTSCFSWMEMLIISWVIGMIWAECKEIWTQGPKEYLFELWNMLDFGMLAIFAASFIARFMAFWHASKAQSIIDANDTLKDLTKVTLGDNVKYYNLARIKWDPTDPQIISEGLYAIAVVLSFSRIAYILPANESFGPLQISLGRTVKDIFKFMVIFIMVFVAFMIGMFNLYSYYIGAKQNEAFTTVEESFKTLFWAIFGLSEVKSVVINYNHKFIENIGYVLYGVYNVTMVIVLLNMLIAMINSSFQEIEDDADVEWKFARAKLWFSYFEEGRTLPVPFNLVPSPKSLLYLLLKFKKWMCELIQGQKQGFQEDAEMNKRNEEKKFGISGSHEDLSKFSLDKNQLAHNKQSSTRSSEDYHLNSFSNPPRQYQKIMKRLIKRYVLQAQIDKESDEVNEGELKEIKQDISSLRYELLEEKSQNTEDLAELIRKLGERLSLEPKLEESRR

Take `COc1ccc(CCN2C(=S)N(C)C(=O)C2CC(=O)Nc2ccc(F)cc2)cc1` (stereo not given): the result in [1], in [2], in assay [3], in [4], in [5] and in assay [6] was inactive. Moreover, the result in assay [7], in [8], in assay [9], in assay [10], in assay [11] and in [12] was inactive. Also, the result in assay [13], in [14], in assay [15], in assay [16] and in assay [17] was inactive.
With `Cc1ccc(-c2c(C(=O)N/N=C/c3ccc(OC(C)C)cc3)nnn2-c2nonc2N)cc1`, the outcome in assay [1], in assay [2], in [3], in [4], in [5] and in assay [6] was inactive. The result in assay [7], in [8], in [9], in assay [10], in assay [11] and in [12] was inactive. The result in assay [13], in assay [14], in [16] and in assay [17] was inactive. In addition, the potentiation in assay [15] is 19.3% (active).
Regarding `CCOc1ccccc1NC(=O)CN(c1ccc(OC)cc1)S(=O)(=O)c1c(C)[nH]c(=O)[nH]c1=O`, the result in assay [1], in [2], in [3], in assay [4], in assay [5] and in assay [6] was inactive. Besides, the outcome in assay [7], in assay [8], in [9], in assay [10], in assay [11] and in assay [12] was inactive. The outcome in [13], in assay [14], in assay [16] and in [17] was inactive. The potentiation in assay [15] was 16.4% (active).
For the compound `COc1ccc(NS(=O)(=O)c2cccc(C(=O)N3CCN(Cc4cc(OC)ccc4OC)CC3)c2)cc1`, the outcome in assay [1], in [2], in assay [3], in assay [4], in assay [5] and in assay [6] was inactive. Moreover, the outcome in assay [7], in [8], in [9], in assay [10], in assay [11] and in assay [12] was inactive. Also, the outcome in assay [13], in [14], in assay [15], in [16] and in assay [17] was inactive.
Consider `CC1CCc2c(C(=O)N3CCN(S(=O)(=O)c4cccs4)CC3)csc2C1` (stereo not given), for which the outcome in assay [1], in assay [2], in assay [3], in assay [5], in [6] and in assay [7] was inactive. In addition, the result in assay [8], in assay [9], in assay [10], in assay [11], in assay [12] and in assay [13] was inactive. Also, the result in [14], in assay [15], in assay [16] and in [17] was inactive. For the same compound, in [4], the potentiation was 22% (active).
`CC(C)(C)c1ccc(-c2nc3cc(N)ccc3o2)cc1`: the outcome in assay [1], in [2], in assay [3], in assay [4], in [5] and in [6] was inactive. The result in [7], in assay [8], in assay [9], in assay [10], in assay [11] and in assay [12] was inactive. Moreover, the outcome in assay [13], in assay [14], in assay [15], in assay [16] and in assay [17] was inactive.
Take `CCN1CCN(c2ccc(S(=O)(=O)N3CCCCC3)cc2NC(=O)c2cccc(F)c2)CC1`: the outcome in assay [1], in [2], in assay [3], in assay [4], in assay [5] and in [6] was inactive. Also, the result in assay [7], in [8], in assay [9], in assay [10], in [11] and in assay [12] was inactive. In addition, the result in assay [13], in [14], in [16] and in [17] was inactive. For the same compound, the potentiation in [15] was 18.4% (active).
The inhibition is the relative decrease from the control value, in per cent. `Cc1nnc(Sc2cc(NCCCO)c([N+](=O)[O-])c3nonc23)s1`: the outcome in [1], in assay [2], in assay [3], in [4], in [6] and in [7] was inactive. Further, the result in assay [8], in assay [9], in [10], in assay [11], in assay [12] and in assay [13] was inactive. In addition, the outcome in assay [14], in [15], in [16] and in assay [17] was inactive. The inhibition in [5] was 84% (active).
Regarding `CCCN(C(=O)COC(=O)C12CCC(=O)N1c1ccccc1S2)c1c(N)n(Cc2ccccc2)c(=O)[nH]c1=O` (stereo not given), the result in [1], in assay [2], in assay [3], in assay [4], in assay [6] and in assay [7] was inactive. Besides, the outcome in assay [8], in assay [9], in assay [10], in assay [12], in assay [13] and in assay [14] was inactive. Also, the outcome in [15], in assay [16] and in assay [17] was inactive. In addition, the inhibition in [5] is 52% (active). The activation in [11] is 28% (active).
Regarding `CC1(C(=O)OCc2cc(=O)n3cc(Br)ccc3n2)CC1(Cl)Cl` (stereo not given), the result in assay [1], in assay [2], in [5], in assay [6], in [7] and in [8] was inactive. In addition, the result in assay [9], in [10], in assay [11], in assay [12], in [13] and in assay [14] was inactive. In addition, the outcome in [16] and in assay [17] was inactive. For the same compound, the potentiation is 15% (active) in [3], 84% (active) in assay [4] and 56.2% (active) in [15].
In the case of `CCOc1ccc(CN(C)CC(=O)NNC(=O)c2ccc(Cl)cc2)cc1OC`, the result in [1], in assay [2], in [5], in assay [6], in assay [7] and in [8] was inactive. Besides, the result in assay [9], in assay [10], in assay [11], in assay [12], in assay [13] and in assay [14] was inactive. Besides, the outcome in [16] and in assay [17] was inactive. The figures for the potentiation in [3], in assay [4] and in assay [15] were 41% (active), 22% (active) and 11% (active), respectively.
Turning to `C=CCn1c(SCC(=O)c2ccc(NS(=O)(=O)c3ccccc3)cc2)nnc1-c1cccs1`, the outcome in assay [1], in [2], in [3], in assay [4], in assay [5] and in [6] was inactive. Moreover, the result in assay [7], in [8], in assay [9], in [10], in assay [11] and in assay [12] was inactive. The outcome in assay [13], in assay [14], in [16] and in assay [17] was inactive. Further, the potentiation in [15] was 14% (active).
With `Cc1ccc(Nc2ccc(S(=O)(=O)N3CCOCC3)cc2[N+](=O)[O-])cc1C`, the result in assay [1], in assay [2], in [3], in [4], in assay [5] and in assay [6] was inactive. Moreover, the outcome in assay [7], in [8], in assay [9], in [10], in assay [11] and in [12] was inactive. Besides, the outcome in assay [13], in [14], in assay [15], in [16] and in [17] was inactive.
In the case of `COc1ccc(C2C(O)C(c3c[nH]c4ccccc34)=NN2C(=O)CCl)cc1` (stereo not given), the result in assay [1], in assay [2], in assay [3], in [5], in [6] and in assay [7] was inactive. Also, the result in assay [8], in assay [9], in assay [10], in assay [11], in [12] and in assay [13] was inactive. For the same compound, the outcome in assay [14], in assay [16] and in assay [17] was inactive. In addition, the figures for the potentiation in assay [4] and in assay [15] were 36% (active) and 28.9% (active), respectively.
On to `CCC(=O)Nc1cc(ON=C(C)C)cc([N+](=O)[O-])c1`, for which the result in assay [1], in assay [2], in assay [3], in assay [4], in assay [5] and in assay [6] was inactive. Moreover, the outcome in [7], in [8], in [9], in assay [10], in [11] and in assay [12] was inactive. Further, the result in assay [13], in assay [14], in assay [15], in assay [16] and in assay [17] was inactive.

(Values after PubChem BioAssay.)
